Here are results for 16 compounds from PubChem BioAssay.

“And” between values parts separate entries of the source, which are not always exact repeats. Equal values may be shown once. Inconclusive results are not listed. The source made the active and inactive calls.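 How the source made its calls, unless noted: active means compounds whose cell count with miR-34 switched on is under 0.7 times the count with it off; inactive means the rest.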

The nature of experiment [1]: JHH-DIPG-1 glioma cell viability, MIPE5.0 library, CellTiter-Glo luminescence, qHTS (AID 1347067; cut-off not given, nearly all actives have AC50 up to about 26 µM;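 further: cells exposed to compound for 48 hours before readout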). The conditions noted are these: JHH-DIPG-1 glioma viability, CellTiter-Glo ATP luminescence.
The nature of experiment [2]: growth inhibition of DIPG cells – cell-based, MIPE5.0 library, qHTS (AID 1347068; cut-off not given, nearly all actives have IC50 up to about 30 µM). The note with it: SU-DIPG-XXV viability. On the technique in general: qHTS replaces the single test concentration by a dilution series.
A short description of experiment [3]: P. berghei load reduction in hepatocytes – cell-based, HepG2, luciferase luminescence, HepG2 viability, primary screen (AID 624349; in the data active means parasite load remaining mostly below about 12%, no sharp cut-off; inactive means mostly above about 10%;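 further: 100% = mean of DMSO negative control wells on the same plate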). The conditions noted are these: P. berghei liver stage in HepG2, luciferase luminescence, concentration not given here; parasite load remaining: stronger effect = lower value; viability: measured here: HepG2 viability without parasites.
Experiment [4] has as its system Hepatitis C virus NS3 helicase. Put plainly: blockers of NS3h binding to ssDNA – biochemical, fluorescence polarization, LOPAC1280 library, primary screen (AID 687035; in the data active means inhibition above about 37%). The note with it: Purified HCV NS3 helicase, Cy5-dT15 ssDNA binding fluorescence polarization; stronger effect = higher value; concentration not given here.
Experiment [5] can be described thus: compounds altering Cy5-DNA-NS3h complex signal – biochemical, LOPAC1280, artefact control for HCV NS3 helicase inhibitor project (AID 687037; call rule not given here). The conditions noted are these: Cy5-DNA-NS3h complex fluorescence interference counterscreen. On the technique in general: The purpose of a counterscreen is to sort out artefacts and off-target activity.
Experiment [6] is described as follows: viability loss with induced miR-34 in A549 – imaging, A549 dox-inducible miR-34, nuclei and caspase counts, primary screen (AID 1347080). The conditions noted are these: A549 miR-34 inducible, Hoechst nuclei count, 48 h.
The nature of experiment [7]: blockers of cellular phospholipid synthesis – cell-based, LOPAC library, screen 4, primary screen (AID 1347384; call rule not given here). The note with it: animal cells, phospholipid biosynthesis inhibition screen; at 10 µM.
The nature of experiment [8]: galactose survival enhancers in mitochondrial complex I cybrids – cell-based, galactose medium, ATP luminescence, primary screen (AID 1645843;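 active means z-score of at least 1.8 in each of two replicates, scored against plate mean and spread of sample wells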;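 further: positive z means more ATP and so rescue of galactose-driven cybrid death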). The note with it: complex I mutant cybrid cells, 72 h, stronger effect = higher value.
Where [9] appears, read: stronger effect = lower value, cell number ratio, induced over uninduced.
Setting [10] is: measured here: relative caspase fold change +Dox/-Dox.
Where [11] appears, read: measured here: total cells with miR-34 induction, stronger effect = lower value.
Setting [12] is: measured here: total cells without miR-34 induction.

Broadly, the AC50 is the concentration giving half of the maximal activity seen. On to `CS(=O)(=O)c1ccc(-c2cnc(NCc3ccco3)n3cnnc23)cc1`, for which the AC50 in experiment [1] is 20.9 µM (active).
As to `Cc1ccc2cc(-c3c(C)ccc(C(=O)c4c(-c5ccccc5)n(C)n(-c5ccccc5)c4=O)c3N)ccc2n1`, the call in experiment [1] and in experiment [2] was inactive.
Consider `Cn1cc(-c2ccc(-c3cncc(Cl)c3N3CCC4(CCNC4=O)CC3)cc2)cn1`, for which the compound was called inactive in experiment [1] and in experiment [2].
Consider `COCC(=O)NC/C=C/c1ccc2ncnc(Nc3ccc(Oc4ccc(C)nc4)c(C)c3)c2c1`, for which, in experiment [1], the result was inactive.
As a reminder, the viability is a read-out of living cells in per cent, often relative to untreated cells. What is called inhibition is the percentage by which the read-out fell short of the control. Take `O=C1NC(=O)/C(=C/c2ccc3nccnc3c2)S1`: the parasite load remaining in experiment [3] is 25.6% (inactive). This compound also registered a viability in experiment [3] of 76.4%. For the same compound, in experiment [4], the inhibition is 0% (inactive). For the same compound, the fluorescence ratio (interference) in experiment [5] is 1 (inactive). Also, the compound was classed as inactive in experiment [2] and in experiment [7]. In addition, the fold change in experiment [6] (setting [9]) was 0.99 (inactive) and 0.764 (inactive); in experiment [6] (setting [10]), 0.943 and 0.46. Also, the cell count in experiment [6] (setting [11]) was 3810 and 4630; in experiment [6] (setting [12]), 3850 and 6050. Moreover, in experiment [8], the z-score was 0.905 (inactive).
With `Cn1c(NC[C@@H](N)Cc2ccccc2)nc(-c2ccncc2)c(-c2ccc3ccccc3c2)c1=O`, in experiment [2], the compound was classed as inactive.
`O=C(CCCCc1ccccc1)C(F)(F)C(F)(F)F`: the fold change in experiment [6] (setting [9]) was 0.952 (inactive); in experiment [6] (setting [10]), 1.77. Further, the figures for the cell count in experiment [6] (setting [11]) and in experiment [6] (setting [12]) were 5980 and 6280, respectively.
For `CCCCCCCCCCCCC/C=C/[C@H](O)[C@@H](CO)NC(=O)CCCCCCCCCCCCCCCCCCCCCCC` the same measures were 0.979 (inactive), 0.918, 5890 and 6010.
The like results for `O=P(O)(O)OC1[C@H](O)[C@H](O)C(O)[C@H](O)[C@H]1O` (some centres undefined) were, in that order, 1.11 (inactive), 0.357, 6420 and 5790.
`C[C@]12CCC3[C@@H](CC[C@H]4NC(=O)C=C[C@]34C)[C@@H]1CC[C@@H]2C(=O)Nc1cc(C(F)(F)F)ccc1C(F)(F)F` (some centres undefined): in experiment [2], the compound was called inactive.
For the compound `CCCCC[C@H](O)/C=C/[C@H]1[C@H](O)CC(=O)[C@@H]1CCCCCCC(=O)NCCO`, the fold change is 0.954 (inactive) in experiment [6] (setting [9]) and 1.4 in experiment [6] (setting [10]). Besides, the cell count in experiment [6] (setting [11]) amounted to 5990; in experiment [6] (setting [12]), 6270.
`CCCCCCCCCCCCCCOc1ccc(C(=O)O)o1`: the results for the fold change in experiment [6] (setting [9]) and in experiment [6] (setting [10]) were 0.937 (inactive) and 1, respectively. Moreover, the cell count in experiment [6] (setting [11]) amounted to 5650; in experiment [6] (setting [12]), 6030.
In the case of `CCCCCCCCNC(=O)Cc1c(C)n(C(=O)c2ccc(Cl)cc2)c2ccc(OC)cc12`, the values for the fold change in experiment [6] (setting [9]) and in experiment [6] (setting [10]) were 1.03 (inactive) and 0.978, respectively. For the same compound, the cell count was 5650 in experiment [6] (setting [11]) and 5490 in experiment [6] (setting [12]).
Take `COc1nnc2ccc(N3CCC(c4ccc(OCCN5CCN(C)C(=O)[C@H]5C)cc4)CC3)nn12`: the outcome in experiment [2] was inactive.
On to `O=C(O)CCC/C=C\C[C@@H]1[C@@H](/C=C/C(=O)COc2cccc(C(F)(F)F)c2)[C@H](O)C[C@@H]1O`, for which the fold change in experiment [6] (setting [9]) is 0.949 (inactive); in experiment [6] (setting [10]), 0.381. The cell count in experiment [6] (setting [11]) turned out to be 6020; in experiment [6] (setting [12]), 6340.
Take `CC#CC(=O)N1CC[C@@H](n2c(=O)n(-c3ccc(Oc4ccccc4)cc3)c3c(N)ncnc32)C1`: the compound was called inactive in experiment [2].
